High-throughput results (PubChem BioAssay)
This is a sample that favours compounds with a hit; in the whole collection about 4.6% have one here.
TRHR enhancer: allosterically enhances the human TRH receptor; TRHR cells, fluo-8 calcium fluorescence, EC20 TRH enhancement; enhancement, % at 2 µM; 360,000 compounds, 0.66% hits; AID 493056; in the data active means enhancement above about 30%; further: 0% is about no effect
Target sequence (P34981 whole entry, looked up): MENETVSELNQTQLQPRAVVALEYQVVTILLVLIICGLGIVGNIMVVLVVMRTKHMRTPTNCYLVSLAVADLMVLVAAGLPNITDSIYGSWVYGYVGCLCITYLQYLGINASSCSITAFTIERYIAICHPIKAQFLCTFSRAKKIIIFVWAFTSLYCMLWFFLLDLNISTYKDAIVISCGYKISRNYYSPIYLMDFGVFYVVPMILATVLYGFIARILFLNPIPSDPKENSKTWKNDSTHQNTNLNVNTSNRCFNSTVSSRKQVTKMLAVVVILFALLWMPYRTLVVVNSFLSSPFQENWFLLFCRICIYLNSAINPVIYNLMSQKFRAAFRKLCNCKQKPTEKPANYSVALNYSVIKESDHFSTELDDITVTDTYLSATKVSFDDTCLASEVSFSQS
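Enhancer read-out: after compound pinning and an initial kinetic agonist-mode read, an EC20 of TRH (10 nM final) was injected and fluo-8 calcium signal (Ex 480/Em 530) followed at 1 s/cycle for 100 cycles in TRHR-expressing cells.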
D1 agonist: activates the human D1 dopamine receptor. AID 504660. 360,000 compounds, 1% hits. HEK293 T-REx D1 cells, calcium flux, agonist mode. P21728. activation, % at 2 µM; further: 0% is about no effect
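Inducible HEK293 T-REx D1 cells, force-coupled to calcium signalling, were plated at 4000 cells/well with tetracycline and held overnight at 30 C. After no-wash calcium dye loading, compound-evoked calcium rise over 180 s flagged agonists.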
D1 PAM: human D1 dopamine receptor positive modulation; P21728; potentiation, % at 10 µM; HEK293 TREx D1 cells, calcium flux, dopamine EC20 potentiation; 360,000 compounds, 0.036% hits; in the data active means potentiation above about 30%; further: 0% is about no effect
TRHR agonist: TRH receptor (human) agonism; P34981; 360,000 compounds, 0.18% hits; TRHR cells, calcium flux fluo-8, FDSS agonist mode; activation, % at 2 µM; further: 0% is about no effect
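Fluo-8-loaded TRHR cells; 10 s baseline, compound added, kinetic Ca2+ fluorescence read 1/s, agonist mode.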
D1 antag: antagonists of human D1 dopamine receptor; 360,000 compounds, 3.2% hits; HEK293 TREx D1 cells, calcium flux, dopamine EC80; stronger effect = lower value; P21728; activity change, negative = inhibition, % at 10 µM; in the data active means activity change below about -30%; further: on the % scale 0 is the no-effect control and ±100 the full control effect
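Kinetic fluorescence of a calcium dye serves as the read-out. D1-expressing Hek293 Trex cells, induced overnight at 30 C, are exposed to compound for 180 s before an EC80 dopamine addition, then read 180 s further.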
Numbers without * were called inactive; . = no result given; ! = a repeat was not active. Unless noted, no stated cut-off is given here; in the data, active means activation above about 30%; inactive means the rest.

SMILES	TRHR enhancer	D1 agonist	D1 PAM	TRHR agonist	D1 antag
COC(=O)C1=C(c2cccc3c2S(=O)(=O)c2ccccc2-3)C[C@@H]2CC[C@H]1N2C(=O)N1CCc2cc(OC)c(OC)cc2C1	2	4	-3	0	-48*
Clc1ccc(C(OCCN2CCCCC2)c2ccccc2)cc1 (centres undefined)	0	9	-4	0	-16
CC1CN(CCc2ccccc2)CC(C)O1 (centres undefined)	-1	1	-4	-1	0
Cc1ccccc1CN1CCN(Cc2ccccc2)CC1	4	1	-8	-1	12
Cn1c2ccccc2c2cnn(CC(=O)N3CCC4(CC3)OCCO4)c(=O)c21	-5	0	-1	0	-31*
CN1CCN(c2csc3ccc(F)cc3c2=O)CC1	6	0	-1	1	-9
COc1ccc2[nH]cc(CCN)c2c1	31*	0	-4	0	0
CN1C(=O)C(=Cc2ccc(N3CCCCC3)o2)C(=O)N(C)C1=S	2	85*	3	0	-7
O=P1(Oc2ccccc2)OCCCS1 (centres undefined)	3	1	-2	0	-30*
O=S(=O)(NC1CCCCC1)OCC(Cl)(Cl)Cl	-6	1	-3	0	-34*
CC(C)Cc1nnc(NC(=O)CCC(=O)N2CCN(CCOC(c3ccccc3)c3ccccc3)CC2)s1	0	6	-4	0	-32*
FC(F)(F)c1ccc(CN2CCNCC2)cc1	-5	1	4	0	8
CCOc1cc2c(cc1OCC)-n1cccc1C(c1ccc(OC)c(O)c1)NC2 (centres undefined)	3	96*	-2	-1	-23
CCCCn1c(O)c(C(CC)=NCc2ccc3c(c2)OCO3)c(=O)[nH]c1=O	0	1	-1	0	-34*
COc1ccc(CCNCc2c(OC)ccc3ccccc23)cc1	8	73*	-6	-1	0
O=C1NC(=O)C(=Cc2ccc(N3CCOCC3)o2)C(=O)N1	1	8	-3	7	9
CCN(CC)c1ccc(N=Cc2c(O)n(Cc3ccccc3)c(=O)[nH]c2=O)cc1	4	37*!	-4	-1	-5
O=c1[nH]c2ccccc2c(=O)n1-c1ccc(Cl)c(Cl)c1	1	-1	-2	-1	-1
O=C(CN1CCCC1=O)Nc1ccccc1	1	1	-3	0	-35*
Oc1cc2c(cc1O)[C@H]1c3ccccc3CN[C@@H]1CC2	1	67*	-3	0	-87*
O=C(N/N=C/c1c(O)n(CCc2ccc(F)cc2)c(=O)[nH]c1=O)c1ccncc1	4	1	4	0	24
Cc1ccccc1-n1c(/C=C/c2ccccc2F)nc2ccccc2c1=O	4	1	0	0	0
CN1CCN(c2ccc([N+](=O)[O-])cc2Cl)CC1	-2	3	-3	0	-13
NC(=O)Cn1cc(C(=O)c2ccccc2)c2ccccc21	-10	5	2	0	15
Cc1ccc(CN2C3CCCC2CC(NC(=O)Nc2cccc(F)c2)C3)cc1 (centres undefined)	-2	30*	-6	9	-42*
SMILES	TRHR enhancer	D1 agonist	D1 PAM	TRHR agonist	D1 antag
COc1ccccc1N1CCN(CCc2ccccc2)CC1	5	3	-7	0	-47*
CC(Cc1ccc(O)cc1)NCC(O)c1cc(O)cc(O)c1 (centres undefined)	-5	.	.	0	-31*
O=C(COc1ccc(Cl)cc1Cl)N1CCN(C/C=C/c2ccccc2)CC1	-6	6	1	4	17
CCN(CC)c1ccc(N=Cc2c(O)n(-c3ccccc3C)c(=O)[nH]c2=O)cc1	3	31*	-3	14	-8
O=P(Nc1cccc(F)c1)(Oc1ccccc1F)Oc1ccccc1F	9	2	-6	1	-37*
COC(=O)C1=C(c2ccc(OC(F)(F)F)cc2)C[C@@H]2CC[C@H]1N2C(=O)NCCOc1ccc(OC)cc1	-6	8	-6	0	-2
CN1/C(=C\C=C2C(=O)NC(=O)NC2=O)C(C)(C)c2ccccc21	0	107*	-1	101*	1
COc1ccc(CCNCc2ccc(C)s2)cc1OC	-7	3	7	0	3
CCNC(=O)NC(=O)C(C)OC(=O)c1c(C)nn(Cc2ccccc2Cl)c1Cl (centres undefined)	-3	5	-3	0	-35*
Cc1cccc(OCC(=O)N2CCN(Cc3cc(=O)n4nc(-c5ccccc5Cl)sc4n3)CC2)c1	-7	0	-2	0	8
Clc1cccc(CN2CCCCC2c2cccnc2)c1 (centres undefined)	3	6	0	0	-1
C=CC1CN2CCC1CC2C(OC(C)=O)c1ccnc2ccc(OC)cc12 (centres undefined)	-3	1	-6	0	4
CC(N)Cc1cn(Cc2ccccc2)c2ccccc12 (centres undefined)	4	47*	-6	2	4
CC1CC(C)CN(CC(=O)c2ccc(OC(F)F)cc2)C1 (centres undefined)	-2	1	-2	0	-3
Cc1ccc(Cn2cccc(C(=O)Nc3nc4ccc(C)cc4s3)c2=O)cc1	5	0	-1	-1	.
CN(N=O)c1cc(O)ccc1O	4	3	-4	1	-2
COc1ccccc1Sc1ccccc1CC(C)N (centres undefined)	8	60*	-1	-1	-25
Fc1ccc(CNCCc2ccccc2F)cc1	-1	4	3	1	-11
CN(C)C1(CNC(=O)Nc2ccc(Cl)c(Cl)c2)CCCCC1	16	32*	-9	4	-7
Cc1ccccc1-c1nc(CN2C(=O)CN=C(c3ccccc3)c3ccccc32)c(C)o1	-4	0	0	3	10
O=C1CC(c2ccc(F)cc2)c2c(c3ccccc3oc2=O)O1 (centres undefined)	1	0	-1	1	-13
